This is one part of a sample in which hits are shown more often than they occur.
Pf Dd2 growth – inhibitors of Plasmodium falciparum Dd2 growth; P. falciparum Dd2 growth, SYBR Green, 72 h; Potency, µM (highest dose often 28.9 µM), hits mostly inhibitors; hit rate 4.3% among 120,000; active = well fitted inhibition curve with a large enough effect; also: nearly all actives have a fitted effect of over 65% in size
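Infected erythrocytes (Dd2, 0.3% parasitemia, 2.5% hematocrit final) are added to compound in RPMI-1640/Albumax II medium, grown 72 h at 37C in low oxygen, then lysed with saponin/Triton-X containing SYBR Green and read by fluorescence.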
Numbers stand for hits; i = inactive; [ ] = remark or other dose.

SMILES | Pf Dd2 growth
CC(C)c1noc(-c2cccn3c(CNC(=O)c4ccccc4)nnc23)n1 | i
CC(=O)NC[C@H]1C[C@@H]2CCN1C[C@@H]2c1cc(-c2ccc3ccccc3c2)nn1C | i
COc1cccc(-c2noc(CC3CCN(C(=O)c4cc(OC)c(OC)c(OC)c4)CC3)n2)c1 | i
O=C(Cc1cccs1)Nc1ccc2c(c1)CN(Cc1ccccc1F)C(=O)CO2 | i
Cc1ncsc1CCC(=O)N1C[C@@H](c2ccccc2)[C@@H]2[C@H]1C1CCN2CC1 | i
COc1cc2c(cc1OCc1ccccc1)NC(=O)C21CCN(c2ncccn2)CC1 | 4.47µM
C[C@@H]1C(=O)O[C@H]2[C@H]1CC[C@@]1(C)Cc3sc(NS(=O)(=O)c4ccc(F)cc4F)nc3[C@@H](C)[C@H]21 | i
COc1ccc(S(=O)(=O)NC[C@H]2C[C@@H]3CCN2C[C@@H]3CN2CCCCC2)cc1 | i
O=C1NCCCCCN(C(=O)CCCc2ccccc2)[C@H]2CCCC[C@@H]12 | i
O=C(NCc1ccccn1)c1ccc2c(c1)n(Cc1cccc(F)c1)c(=O)c1ccnn12 | 5µM
COCCNC(=O)CSc1c2c(nc3cc(Cl)ccc13)CCCC2 | i
Cc1c(CCNC(=O)c2ccc(Br)o2)sc2nc(-c3ccc(Cl)cc3)nn12 | i
COCCN1CC(Cc2ncccc2C(=O)N2CCCCC2)CC1=O (centres undefined) | i
COCCNC(=O)[C@@H]1C[C@H](Oc2cccnc2)CN1C(=O)c1cnc(C)cn1 | i
COc1cccc(CN2CCOC[C@H](Oc3ccc(C(F)(F)F)cc3)C2)c1 | i
Cc1noc(-c2ccccc2OC2CCNC2)n1 (centres undefined) | i
Cc1ccc(CNC(=O)CC2=C3CCCCC3NC2=O)cc1 (centres undefined) | i
COc1ccccc1C(=O)Nc1cccc(C2OC(=O)N(Cc3ccc(C)cc3)C2C(N)=O)c1 (centres undefined) | i
CC(C)c1cc(CN(C)C(=O)CN2C(=O)OC[C@@H]2c2ccccc2)no1 | i
COc1ccc(OCC(=O)N2CCC(Cc3nc(-c4ccc(OC)cc4)no3)CC2)cc1 | 11µM
COCCNC(=O)CN1CN(c2ccccc2)C2(CCN(C(=O)C3CCCCC3)CC2)C1=O | i
Cc1ncsc1CN(Cc1ccccc1)C(=O)CCn1nnnc1CN1CCOCC1 | i
Cc1cnc(CC2CCN(C(=O)Nc3ccccc3)C2)n1CC1CC1 (centres undefined) | i
COc1ccc(OC)c(S(=O)(=O)NC[C@H]2C[C@@H]3CCN2C[C@@H]3c2cc(-c3ccc4ccccc4c3)nn2C)c1 | i
FC(F)(F)Oc1cccc(CN2CCNc3cc(Nc4cccnc4)ncc3C2)c1 | 5.01µM
SMILES | Pf Dd2 growth
COCCNC(=O)[C@H]1C[C@H](Oc2ccccc2)CN1C(=O)NCc1ccccc1 | i
CC(C)OCCCNC(=O)C1Cn2cccc2C(=O)N1Cc1cccnc1 (centres undefined) | i
COc1ccccc1-c1cc(C(=O)NCc2ccc(F)cc2)c2cnn(C)c2n1 | i
Cc1ccc(S(=O)(=O)NC[C@H]2OC[C@@H](NCc3cccc(C#N)c3)[C@@H]2O)cc1 | i
O=C(C1CCCC1)N1CCN(c2cc(-c3ccccc3)[nH]n2)CC1 | i
Cn1ncc(N2CCC(NC(=O)Cc3ccc(F)cc3)CC2)cc1=O | i
Cc1cnc(CC2CCN(C(=O)C3CC3)CC2)n1Cc1ccccc1 | 6.3µM
O=C1OCC2=C1C(c1ccccc1)NC(=O)N2CC(=O)N1CCCCC1 (centres undefined) | i
CC(=O)Nc1ccc(S(=O)(=O)NC[C@H]2C[C@@H]3CCN2C[C@@H]3c2cc(-c3ccco3)nc(C)n2)cc1 | i
COc1cccc(N2C(=O)NC(=NC3CCCC3)C23CCCN(C(=O)c2ccccc2F)C3)c1 (centres undefined) | i
CCCNC(=O)OC[C@H]1C[C@@H]2CCN1C[C@@H]2c1cc(C(CC)CC)nc(-c2ccncc2)n1 | 1.4µM
Cc1nc(C)c(C(=O)N2CCC(CC(=O)N(C)Cc3ccccc3)C2)s1 (centres undefined) | i
CCNC(=O)N1C[C@@H](F)[C@@H](OCc2nc3ccc(C)cc3[nH]2)C1 | i
Cc1nc(C(=O)N2CCC3(CCC(=O)N(CCc4cnc[nH]4)C3)CC2)cs1 | i
CCOc1ccc(NC(=O)Cn2cc(C(=O)c3ccc(CC)cc3)c(=O)c3cc(OC)c(OC)cc32)cc1 | i
CN(C)c1ccc(C(=O)N2CCC3(CC2)N=C(c2ccc(Br)cc2)NO3)cc1 | i
Cn1cc(-c2cnc3[nH]cc(CC(=O)Nc4ccccc4Cl)c3c2)cn1 | i
c1coc(-c2nnc([C@H]3CCN(C4CCOCC4)C3)o2)c1 | i
COc1ccc(CC(=O)N(C)Cc2cccc(C(F)(F)F)c2)cc1 | i
CC[C@@H]1[C@@H](NC(=O)C2(c3ccc(S(C)(=O)=O)cc3)CCC2)[C@@H]2CCO[C@H]12 | 8.9µM
CC(=O)c1cccc(NC(=O)NC[C@H]2C[C@@H]3CCN2C[C@@H]3c2cc(-c3cccs3)nc(C)n2)c1 | i
O=C(NCCc1csc2nc(-c3ccc(F)cc3)nn12)c1cccc(C(F)(F)F)c1 | i[5.79 µM]
CCOc1ccccc1NC(=O)Cn1c(=O)ccc2cc(S(=O)(=O)N3CCC(C)CC3)ccc21 | 12.6µM
CCc1ccc(Cn2nnc3c(=O)[nH]c(C4CCCN(C(=O)c5cccc(Cl)c5)C4)nc32)cc1 (centres undefined) | i
COc1cccc(CN2C(=O)C3(SCC(=O)N3c3ccc(C(C)C)cc3)c3ccccc32)c1 (centres undefined) | i
SMILES | Pf Dd2 growth
COc1ccc(-c2ccc3nc(-c4cc(C)cc(C)c4)oc3c2)c(OC)c1OC | i
COc1ccc(CC(=O)N2CCc3cc(OC)c(OC)cc3C2COc2ccc(OC)cc2)cc1 (centres undefined) | 7.9µM
Cc1nc2c(c(NC3CC3)n1)CCN(C(=O)c1ccc(=O)[nH]n1)CC2 | i
O=C1CCC2(CCN(c3nc4ccccc4s3)CC2)CN1Cc1cccnc1 | i
CN(C)c1ccc(C(CNS(=O)(=O)c2ccc(Cl)cc2)N2CCOCC2)cc1 (centres undefined) | i
COC1CCC12CCN(C(=O)NC1CCCCC1)CC2 (centres undefined) | i
CC(C)CNC(=O)c1ccc2c(c1)NC(C)(COCC1CC1)CO2 (centres undefined) | i
CC(C)(C(=O)N1C[C@H](C2CC2)[C@@H](N)C1)c1ccccc1 | 6.31µM
O=C1NN=C(C2CC2)C12CCN([S+](=O)([O-])c1cccc(C(F)(F)F)c1)CC2 | i
C[S+](=O)([O-])N1CCC2(CC1)CC(c1ccccc1)=NO2 | i
COc1cccc2c1OCC(CNC(=O)CCc1cn3ccccc3n1)C2 (centres undefined) | i
COc1ccc(-c2noc([C@@H]3CCCN3C(=O)c3ccc(F)cc3Cl)n2)cc1 | i
O=C(Cn1nc2c(cc1=O)CCCCC2)NCCN1CCOCC1 | i
Cc1ccccc1NC(=O)COc1ccc(-c2nnc3n2CCCC3)cc1 | 11.2µM
CC(C)c1ccc(OCC(=O)NCC(c2ccc(Cl)cc2)N2CCOCC2)cc1 (centres undefined) | 10µM
Cc1ccc(Cl)cc1N1CCN(C(=O)c2cc3ccc4cccnc4c3[nH]2)CC1 | i

Bioassay records (PubChem BioAssay)
